Compound activity as filed in PubChem.
This is a sample that favours compounds with a hit; in the whole collection about 3% have one here.
Tau fluor cs: Counterscreen qHTS for Inhibitors of Tau Fibril Formation, Fluorescence Polarization. tau K18 P301L Alexa594 fluorescence, heparin fibrillization. Potency, µM (doses to about 57.7 µM), for the others: at the highest dose activity change, negative = decrease. hit rate 0.93% among 280,000; also: nearly all actives have a fitted effect of over 55% in size
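Human tau K18 P301L (15 uM unlabeled, 0.24 uM Alexa 594-labeled) in 100 mM sodium acetate pH 7 with 20 uM heparin, 6 hr at 37 C. ThT 30 uM added, 1 hr ambient; Alexa 594 FP and total fluorescence read at 555/632 nm.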
TR SRC2 fluor cs: Total Fluorescence Counterscreen for Inhibitors of the Interaction of Thyroid Hormone Receptor and Steroid Receptor Coregulator 2 | TRb/SRC2 Texas Red total fluorescence interference | hit rate 0.29% among 280,000 | Potency, µM (highest dose often 106 µM), for the others: top-dose fluorescence change, negative = quenching | AID 1479, 2009; active = well fitted curve in either direction with a large enough effect; inconclusive = small, poorly fitted or top-dose-only effect
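Human TRβ ligand-binding domain (0.6 uM) and Texas Red SRC2 peptide (20 nM) in Tris buffer with 1 uM T3 and 5% DMSO were incubated with pinned compound for 5 hr at ambient temperature. Total fluorescence was computed as S + 2P (555/632 nm).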
TRb SRC2 PPI: qHTS for Inhibitors of the Interaction of Thyroid Hormone Receptor and Steroid Receptor Coregulator 2 | AID 1469, 2008 | hit rate 0.065% among 280,000 | TRbeta-SRC2 peptide binding, fluorescence polarization; receptor liganded with 1 µM T3 | Potency, µM (titrated, usually from 106 µM), for the others: at the highest dose activity change, negative = inhibition, hits mostly inhibitors | Thyroid hormone receptor beta (Homo sapiens), P10828;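 also: plate controls were bound peptide for no effect and peptide without receptor for full effect; nearly all actives have a fitted effect of over 50% in size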
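Fluorescence polarization of 20 nM Texas Red SRC2 peptide with 0.6 uM human TRb ligand-binding domain, in Tris buffer with 1uM T3 and 5% DMSO. Incubated 5 hr ambient; normalized to unbound and bound controls.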
Tau fibril FP: qHTS for Inhibitors of Tau Fibril Formation, Fluorescence Polarization. hit rate 0.39% among 280,000. Potency, µM (titrated, usually from 57.7 µM), for the others: at the top dose activity, negative = inhibition, hits mostly inhibitors. Microtubule-associated protein tau (Homo sapiens), P10636. AID 1468, 2008. K18 P301L tau heparin fibrillization, Alexa594 FP, 6 h; also: nearly all actives have a fitted effect of over 55% in size
Target sequence (P10636 561-689 P618L limits assumed): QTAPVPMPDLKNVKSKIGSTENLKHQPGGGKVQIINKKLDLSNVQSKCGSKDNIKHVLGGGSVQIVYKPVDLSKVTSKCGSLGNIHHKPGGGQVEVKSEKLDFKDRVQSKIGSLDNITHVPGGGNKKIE
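Heparin (20 uM) drove fibril formation of recombinant tau K18 P301L, 15 uM unlabeled with 0.24 uM Alexa 594 label, for 6 hr at 37 C in 100 mM sodium acetate pH 7. Fluorescence polarization (555/632 nm) read 1 hr after 30 uM ThT.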
Tau fibril ThT: qHTS for Inhibitors of Tau Fibril Formation, Thioflavin T Binding. Microtubule-associated protein tau (Homo sapiens), P10636. recombinant tau K18 P301L (four-repeat tau fragment), heparin-induced fibrillization, ThT fluorescence. Potency, µM (doses to about 57.4 µM), for inactives: at the highest dose activity, negative = inhibition, actives largely listed as inhibitors. hit rate 2.1% among 270,000. AID 1460, 2008; also: nearly all actives have a fitted effect of over 55% in size
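Aggregation was driven by heparin (20 uM final) acting on recombinant tau […] bearing P301L in 100 mM sodium acetate pH 7; fibrils were detected with Thioflavin T.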
Starred values were filed as active, the others as inactive; ? = inconclusive; · = no result given; [ ] = remark or other dose. Unless noted, calls follow the shape of the dose curve; as a rule, active = well fitted curve in the direction sought with a large enough effect; inconclusive = small, poorly fitted or top-dose-only effect, or another doubt; inactive = no such curve, though single readings can be large; an effect the other way counts as inactive or inconclusive. Unless noted, % is scaled to controls: 0 for no effect and ±100 for the full control effect; potency is read from the fitted curve at half-maximal effect.

SMILES | Tau fluor cs | TR SRC2 fluor cs | TRb SRC2 PPI | Tau fibril FP | Tau fibril ThT
Cc1ccccc1CN1C(=O)c2ccccc2S(=O)c2ccc(C(=O)NCc3ccccc3)cc21 (stereo unspecified) | -26% | 1% | 10% | -8% | -10%
CCCCOP(=O)(c1ccc(N(C)C)cc1)C(Nc1ccccc1)c1ccccc1 (stereo unspecified) | -3% | -1% | 4% | 7% | -8%
Cc1ccc2c(c1)c1c3n2CCN(C(=O)CN2CCN(C)CC2)C3CCC1 (stereo unspecified) | -2% | -6% | 4% | 9% | -13%
Cc1ccc(S(=O)(=O)NN2C(=O)/C(=C/c3cccs3)SC2=S)cc1 | -4% | -3% | 0% | 4% | ·
O=C1/C(=C/C=C/c2ccco2)SC(=S)N1c1ccc(O)cc1 | 11µM*[quencher] | -11% | 4% | ? | 4µM*
CCOc1cc(/C=N/NC(=O)c2cc(C)[nH]n2)ccc1OC(=O)c1ccc([N+](=O)[O-])cc1 | ? | -2% | -4% | -3% | ?
COc1ccc(OC)c(/C=N/N(C)c2ccccc2)c1 | 11µM*[quencher] | -3% | -9% | 5% | 13µM*
Cc1cc(O)c(Oc2cc(C)cc(O)c2O)c(O)c1 | ? | 0% | -1% | ? | 5.6µM*
COc1ccccc1NC(=O)N1CCN(c2nnc(C)c3c(C)n(-c4ccccc4)nc23)CC1 | 11% | 3% | 2% | 1% | 3%
CCOc1ccc(NC(=O)Nc2ccc3snnc3c2)cc1 | 5µM*[quencher] | -3% | -5% | ? | -6%
Cc1ccc(OCc2nc(-c3ccc(C(=O)NCCc4ccc(Cl)cc4)cc3)oc2C)cc1 | 4% | 0% | 6% | -10% | 3%
Oc1ccc(/C(Cc2ccc3ccccc3n2)=N\Nc2ccccc2)c(O)c1 | 11µM*[quencher] | -1% | 2% | 1% | 11µM*
CC(C)c1ccc(NC(=O)c2cn(C3CCCC3)c(=O)c3c2c2ccccc2n3C)cc1 | -6% | -1% | 4% | -4% | -6%
COc1ccc(C)cc1NS(=O)(=O)c1ccc2c(c1)CCCN2C(C)=O | -17% | 5% | -10% | 0% | -10%
COc1ccc(N/C=C\C(=O)c2ccc(Br)cc2)cc1OC | -10% | -2% | 10% | 0% | 3.2µM*
Cc1ccc2c(=O)cc(C(=O)N(Cc3ccc(N(C)C)cc3)C3CCS(=O)(=O)C3)oc2c1 (stereo unspecified) | -5% | 3% | 3% | 5% | -2%
O=C(O)c1ccccc1N/N=C/C1=C(N2CCOCC2)C(=C\c2ccccc2)/CC1 | ? | -5% | -3% | -8% | 10µM*
CCN(CC)S(=O)(=O)c1ccc(/C=C/C(=O)Nc2ccc(F)c(F)c2F)cc1 | -3% | 4% | 9% | -2% | 1%
CCN1C(=O)/C(=C2\C=Cc3ccccc3N2CC)SC1=S | ? | 0% | -7% | 12% | 6.3µM*
CC1CCC(C(C)C)C(OC(=O)COC(=O)c2ccc(=O)[nH]c2)C1 (stereo unspecified) | -15% | -4% | -10% | 2% | -13%
O=[N+]([O-])c1cc(/C=N\Nc2nc(-c3ccccc3)cs2)ccc1O | 10µM*[quencher] | -14% | -4% | ? | 3.2µM*
CCOC(=O)c1ccc(NC(=O)C(C)N2C(=O)c3ccccc3C2=O)cc1 (stereo unspecified) | -11% | 2% | 1% | 1% | -8%
Cc1onc(-c2ccccc2Cl)c1C(=O)Nc1sc2c(c1C#N)CCC2 | ? | -3% | -10% | ? | 28µM*
COC(=O)[C@H](CCSC)NC(=O)c1ccc(NC[C@@H](N)CS)cc1-c1ccccc1 | · | -4% | 2% | · | ·
Cc1cc(O)c(C(C)C)cc1N=Cc1cc([N+](=O)[O-])ccc1O | ? | 0% | -2% | 7.1µM* | 3.5µM*
COc1cccc(NC(=O)c2cc3c(-c4ccc(Cl)cc4)nn(C)c3s2)c1 | ? | -1% | -8% | 16µM* | 1%
